The whole screen tested about 370,000 compounds, of which about 6,800 (1.8%) were called active. This excerpt belongs to a sample that is enriched for actives. A number with no mark means an inactive call.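 The calls were made as follows: active = activation above a cutoff set at the mean of all screened compounds plus 3 SD (cut at about 10% in these data); inactive = the rest.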

The test has as its system Nuclear hormone receptor DAF-12 (Heterodera glycines), GAL4 fusion. Briefly: H. glycines DAF-12 receptor agonists, primary screen, cell-based, luminescence, HEK293, GAL4 fusion, UAS-luciferase (AID 687014).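 Also: 0% = DMSO wells and 100% = sodium butyrate wells.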 Particulars: HEK293 GAL4-hgDAF12 UAS-luciferase reporter, agonist luminescence; at 6.8 µM; stronger effect = higher value; normalized to butyrate control. In general terms: In a reporter assay the amount or activity of a reporter protein is the signal.
For `CCN(CC)C(=O)CC[C@@H]1CC[C@]2(CCCN(S(=O)(=O)C3CCCCC3)C2)O1`, the activation was 0.45%.

Take `CCCCn1c(N)c(N(CC(C)C)C(=O)CSc2ccc([N+](=O)[O-])cc2)c(=O)[nH]c1=O`: the activation is 2.08%.

On to `Cc1ccc(C(=O)NNc2ncnc3ccccc23)cc1`, for which the activation was 16% (active).

On to `CN1CCN(NC(=O)c2ccc(S(=O)(=O)N3CCCCCC3)cc2)CC1`, for which the activation was -0.88%.

For the compound `O=C(Nc1ccn(Cc2ccccc2)n1)c1cccc(F)c1`, the activation was 20% (active).

Turning to `CCOc1ccccc1C(=O)N1CCC[C@@H]1C(=O)N1CCC[C@H]1C(=O)NCc1ccccc1`, the activation is -0.69%.

Consider `COc1cccc(C(O)c2nc(-c3ccc(C)c(C)c3)cs2)c1` (stereo unspecified), for which the activation is -0.02%.

Take `CCOc1ccccc1/C=N/Nc1nc2ccccc2o1`: the activation is 10.6% (active).

On to `O=C(NCCCN1CCOCC1)c1cnn2c(-c3ccccc3)cc(-c3ccccc3)nc12`, for which the activation is -2.14%.

For the compound `c1ccc(-c2c[nH]c(-c3ccccc3)c2)cc1`, the activation is 11.8% (active).

Turning to `O=c1c2ccccc2nc2n1C(CSc1ccc(Cl)cc1)CN2` (stereo unspecified), the activation was -1.24%.

Take `Cc1ccc(NN=C2C(=O)OC(C)(C)OC2=O)c(C)c1`: the activation was 11.5% (active).

As for `Cc1cccc(-n2ncc(Cl)c(Cl)c2=O)c1`, the activation is -2.03%.

For the compound `CC(C)(C)c1ccc(CSc2nnc(-c3cccs3)o2)cc1`, the activation was 5.74%.

With `O=C(CCSc1ccccc1)N1CCN(c2ccccc2F)CC1`, the activation was 14.2% (active).

Regarding `Cc1ccc(NC(=O)c2oc(=O)c3ccccc3c2-c2ccccc2)c(C)c1`, the activation is 2.59%.

On to `COc1cccc(/C=C2\CC3(OC(C)=O)CCCN2C3)c1` (stereo unspecified), for which the activation is 1.14%.

Consider `Cc1cc(Cl)ccc1OCc1nc(-c2ccncc2)no1`, for which the activation is 14% (active).

Regarding `O=[N+]([O-])c1ccc2oc(-c3cccc(O)c3)nc2c1`, the activation is 19.1% (active).

Consider `Cc1nc2ccc(C(=O)N3CCN(C(=O)C(C)(C)C)CC3)cc2n1C1CCCC1`, for which the activation is -0.38%.

With `N[C@@H](Cc1ccccc1)C(=O)N1CCOCC1`, the activation was 0.96%.

On to `C[C@@H]1ON(C)[C@H]2C[C@H]3c4cc(N5CCOCC5)ccc4CCN3C[C@@H]12`, for which the activation was -4.54%.

In the case of `Cc1cc2c(=O)n(CC(=O)NCC(=O)Nc3ccc(C(C)C)cc3)cnc2s1`, the activation was 1.17%.

On to `CCC1CCc2c(sc(NC(C)=O)c2C#N)C1` (stereo unspecified), for which the activation was -1.78%.

On to `CN(c1ccc(O)cc1)c1nc(-c2cccnc2)cs1`, for which the activation is 11% (active).

For `CONc1nc2nonc2nc1NOC`, the activation is -3.04%.

With `CC(=O)c1ccc(NC(=O)c2sc3nc4n(c(=O)c3c2C)CCCCC4)cc1`, the activation is 6.99%.

As for `N/C(=N\OC(=O)CCC1CCCCC1)c1ccccn1`, the activation was 14.7% (active).

For `Brc1ccccc1C1N=C(c2ccccc2)NO1` (stereo unspecified), the activation is 20.2% (active).

For `Brc1ccc(-c2nnc(-c3ccccc3)o2)o1`, the activation was 11.2% (active).

For `COC(=O)[C@@]12CCCCC=C1N(CCc1ccc(Cl)cc1)C(=O)[C@H]2CC(=O)NCc1ccc(OC)c(OC)c1`, the activation was -3.28%.

Take `Oc1ccc(-c2cccc(-c3ccc(O)cc3)c2)cc1`: the activation is 7.62%.

Consider `CC(C)CNc1cccc2c1S(=O)(=O)N[C@H](CC(C)C)CO2`, for which the activation is 3.06%.

For `Cc1ccc(Cn2cc(COC(=O)N(C)Cc3ccccc3)nn2)cc1`, the activation is 0.1%.

Consider `CC(C)c1ccc(C(=O)NCCCc2ccccc2)cc1`, for which the activation is 9.47%.

In the case of `CC1CC(=NNC(=O)C2COc3ccccc3O2)CC(C)(C)C1` (stereo unspecified), the activation was 3.29%.

Regarding `CC1CCCN(c2ccc(C(=O)NCCc3ccccc3)cn2)C1` (stereo unspecified), the activation is 18.4% (active).

Turning to `N#Cc1ccc(C2N=C(c3ccccc3)NO2)cc1` (stereo unspecified), the activation is 9.37%.

Regarding `COc1ccc(N(CC(=O)NC(C)(C)C)C(=O)c2ccco2)cc1`, the activation was 0.5%.

For the compound `Cc1sc2nc(SCC(=O)c3ccc(O)c(O)c3)n(Cc3ccco3)c(=O)c2c1C`, the activation was -0.58%.

On to `Cc1ccc(-c2nnc(-n3nnc4ccccc43)c3ccccc23)cc1`, for which the activation was 0.07%.

Take `O=S1(=O)c2c(NCc3ccco3)cccc2Oc2ccccc2CN1Cc1cn(Cc2cccc(C(F)(F)F)c2)nn1`: the activation is -3.4%.

With `O=C(COC(=O)c1cnc(Cl)c(Cl)c1)NCc1ccco1`, the activation was -3.41%.

With `CN(CCNC(=O)c1cc2c(-c3ccccc3F)nn(C)c2s1)C1CCCCC1`, the activation is 4.97%.

For `Cc1noc(C)c1NC(=O)Nc1ccc2c(c1)C(=O)N([C@H](C)CO)C[C@H](C)[C@H](CN(C)Cc1ccncc1)OCCCC[C@@H](C)O2`, the activation was 2.01%.

For the compound `COc1ccc(CCNC(=O)CSc2nc3c([nH]2)c(=O)n(C)c(=O)n3C)cc1`, the activation is 0.07%.

As for `COc1ccc(/C=C2/C(=O)OCc3cc(OC)c(OC)cc32)c(OC)c1`, the activation was -3.92%.

As for `O=C(NCCCN1CCOCC1)c1cc(-c2ccccc2F)no1`, the activation is 14.2% (active).

Regarding `COc1ccc(OC)c(NC(=O)C2CCCN2S(=O)(=O)c2ccc3c(c2)CC(C)N3C(C)=O)c1` (stereo unspecified), the activation was -2.45%.

Turning to `Cc1ccc(C)c(CN2CCC(CNC(=O)C3CCCN(c4ncnc5c4nc4n5CCCCC4)C3)CC2)c1` (stereo unspecified), the activation was -0.85%.

For the compound `CC(=O)NC(c1ccccc1)c1nc(-c2cccc(C(C)C)c2)cs1` (stereo unspecified), the activation is 1.94%.

As to `CCNC(=S)NCC`, the activation is -0.86%.

In the case of `O=S1(=O)c2c(cccc2N2CC[C@H](O)C2)O[C@@H]2CCN1C2`, the activation was -2.37%.

As to `Cc1cc(NS(=O)(=O)c2ccc(NC(=O)CSc3nnc(-c4ccc(C(C)(C)C)cc4)n3Cc3ccco3)cc2)nc(C)n1`, the activation is 0.44%.

In the case of `O=C(NCCCc1ccccc1)c1cc(COc2c(F)cccc2F)on1`, the activation was 4.73%.

Consider `O=C(NNC(=O)c1ccc(Cl)cc1Cl)c1cccs1`, for which the activation was 18.7% (active).

Regarding `CC(C)(C)C1CCC(=NNC(=O)c2cc(-c3ccccc3)n[nH]2)CC1` (stereo unspecified), the activation is 6.27%.

For the compound `Cc1ccc(/C=N/NC(=O)COc2ccccc2-c2ccccc2)cc1`, the activation was -6.53%.

Turning to `O=C(CSc1nnc(-c2ccco2)o1)NCC(=O)c1ccccc1`, the activation was -1.52%.

In the case of `COc1ccc(N=C(C)c2sc3ccccc3c2O)cc1`, the activation is 13.8% (active).

For `O=Cc1cn(CCOc2ccc(F)cc2)c2ccccc12`, the activation was -2.45%.

Regarding `COc1ccc(/C=C/C(=O)OCC(=O)Nc2cccc(Oc3ccccc3)c2)c(OC)c1`, the activation is 2.49%.

Take `COC(=O)[C@]12C[C@H](CC(=O)NCc3ccc(C)o3)C(=O)N(CCC3=CCCCC3)C1=C[C@H](C(C)(C)C)O[C@@H]2C`: the activation is 1.5%.

In the case of `COc1ccc(-c2cc(-c3nnc(SCc4ccc([N+](=O)[O-])cc4)n3N)[nH]n2)cc1`, the activation was 3.72%.

Turning to `CC(C)C[C@H](NC(=O)C1CC(=O)N(c2ccc3c(c2)OCCO3)C1)C(=O)NC1CCCC1` (stereo partly specified), the activation is -2.12%.

Turning to `CCOC(=O)c1ccc(NC2Nc3cc(C)nn3S2)cc1` (stereo unspecified), the activation is 2.62%.

Take `CC(C)c1ccc(/C=C2\NC(=O)NC2=O)cc1`: the activation was 1.14%.

`Cc1cc(=O)n2nc(N3CCCC(C(=O)N4CCN(C)CC4)C3)sc2n1` (stereo unspecified): the activation is -0.62%.

For `O=C(NCC1CCCO1)c1cc2c(s1)CCCC2` (stereo unspecified), the activation was 7.29%.

Consider `Cc1ccc(-n2c(SCC(=O)Nc3cccc4ccccc34)nnc2-c2ccccn2)cc1`, for which the activation was -2.36%.

Take `CC(C)C(=O)Nc1cccc(NC(=O)c2ccc([N+](=O)[O-])cc2Cl)c1`: the activation was -0.06%.

With `Cc1nc(N2CCCCC2)sc1C=O`, the activation is 1.15%.

For the compound `Cc1ccc(Oc2nc3ccccc3n3c(C)nnc23)cc1`, the activation is 1.53%.

For the compound `C/C(=N/NC(=S)Nc1ccccc1)c1ccc2c(c1)OCO2`, the activation is 10.2%.

For `O=C(Cn1cnc([N+](=O)[O-])n1)NCCc1ccccc1`, the activation was 2.5%.

Consider `COc1cc(SC)ccc1C(=O)Nc1cc(C)ccn1`, for which the activation was 15.5% (active).

For the compound `CCOC(=O)CNC(=O)CSc1ncccc1-c1nc2ccccc2[nH]1`, the activation is -0.67%.

In the case of `Cn1cc([N+](=O)[O-])c(C(=O)Nc2ccc3c(c2)OCCO3)n1`, the activation was 5.47%.

Consider `COc1ccc(OCC(=O)NN2Cc3ccccc3C2=N)cc1`, for which the activation was 1.16%.

For the compound `Cc1ccsc1C(=O)NCCc1ccco1`, the activation was 8.62%.

Regarding `Cc1ccc(NC(=O)C(=O)NCc2ccco2)c(C)c1`, the activation was 6.27%.

As to `CC(=O)Oc1ccc(C)cc1N1C(=O)c2ccc(C(=O)O)cc2C1=O`, the activation was -2.04%.

In the case of `Cc1ccc2cc(/C=N/Nc3ccc(C(=O)O)cc3)c(Cl)nc2c1`, the activation is 11.9% (active).

For the compound `Cn1ncc(Br)c1C(=O)NC1CCCC1`, the activation is 2.19%.

`CCC(C(=O)NC(C)(C)C)n1c(-c2ccccc2)nc2ccccc21` (stereo unspecified): the activation is 0.22%.

Consider `CN(C)C(CNC(=O)c1cc2ccccc2o1)c1ccccc1` (stereo unspecified), for which the activation was 0.25%.

Regarding `CCC(C)(C)C1CCC(=NNC(=O)c2ccc(Br)o2)CC1` (stereo unspecified), the activation was 7.56%.

With `O=C1c2ccccc2C(c2nc3ccccc3[nH]2)N1c1ccccc1` (stereo unspecified), the activation was 5.38%.

As for `CCc1ccc(C2=CC(=O)CC(C)(C)C2=O)cc1`, the activation was -0.49%.

With `O=C1Nc2ccccc2C1=NN=Cc1ccco1`, the activation is 0.84%.

With `CC(C)N(Cc1nnc(-c2ccc(Cl)cc2)o1)C(=O)C1=COCCO1`, the activation is 0.6%.
